Test results taken from ChEMBL document CHEMBL1961873, “Compounds: GSK PKIS; Assays: Nanosyn kinase panel” (2012).

What was measured:
[1] = biological target: Death-associated protein kinase 1 (Homo sapiens) (UniProt P53355); settings: at 1 µM;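 note: each value is a mean inhibition figure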
[2] = biological target: T1, Serine/threonine-protein kinase DCLK2 (Homo sapiens) (UniProt Q8N568); settings: at 0.1 µM
T1 sequence (whole entry): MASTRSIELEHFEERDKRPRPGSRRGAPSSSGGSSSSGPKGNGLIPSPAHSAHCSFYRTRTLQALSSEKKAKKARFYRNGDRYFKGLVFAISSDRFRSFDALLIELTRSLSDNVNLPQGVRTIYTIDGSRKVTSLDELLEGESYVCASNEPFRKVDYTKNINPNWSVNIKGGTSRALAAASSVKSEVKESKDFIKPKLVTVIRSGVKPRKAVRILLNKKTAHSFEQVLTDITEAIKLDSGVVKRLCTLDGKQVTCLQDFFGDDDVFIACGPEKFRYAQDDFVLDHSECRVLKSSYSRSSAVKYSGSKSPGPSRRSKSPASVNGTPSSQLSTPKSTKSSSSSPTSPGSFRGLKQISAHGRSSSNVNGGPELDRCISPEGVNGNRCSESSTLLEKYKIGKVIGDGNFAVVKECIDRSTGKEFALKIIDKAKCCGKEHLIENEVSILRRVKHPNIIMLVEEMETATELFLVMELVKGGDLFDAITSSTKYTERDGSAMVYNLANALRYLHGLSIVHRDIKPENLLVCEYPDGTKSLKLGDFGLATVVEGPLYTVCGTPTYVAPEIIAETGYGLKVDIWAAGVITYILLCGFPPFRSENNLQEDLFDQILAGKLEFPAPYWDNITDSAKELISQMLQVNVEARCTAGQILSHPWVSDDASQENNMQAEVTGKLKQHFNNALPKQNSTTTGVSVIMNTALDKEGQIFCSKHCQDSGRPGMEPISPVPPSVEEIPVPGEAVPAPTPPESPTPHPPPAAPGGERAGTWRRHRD

[3] = biological target: T1, Serine/threonine-protein kinase DCLK2 (Homo sapiens); settings: at 1 µM
[4] = biological target: MAP kinase-activated protein kinase 2 (Homo sapiens) (UniProt P49137); settings: at 0.1 µM
Chain of MAP kinase-activated protein kinase 2 (Homo sapiens) (P49137 whole entry, looked up): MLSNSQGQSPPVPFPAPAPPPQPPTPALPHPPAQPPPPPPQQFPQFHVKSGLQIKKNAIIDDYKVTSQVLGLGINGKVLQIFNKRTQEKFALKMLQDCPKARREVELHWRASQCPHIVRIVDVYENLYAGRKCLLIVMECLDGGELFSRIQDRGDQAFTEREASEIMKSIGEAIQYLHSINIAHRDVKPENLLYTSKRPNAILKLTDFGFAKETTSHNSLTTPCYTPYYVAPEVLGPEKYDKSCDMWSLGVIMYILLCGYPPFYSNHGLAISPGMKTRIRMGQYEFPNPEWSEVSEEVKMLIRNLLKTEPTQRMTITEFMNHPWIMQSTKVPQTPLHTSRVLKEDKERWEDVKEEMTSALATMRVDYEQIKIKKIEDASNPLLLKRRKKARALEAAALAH

[5] = biological target: MAP kinase-activated protein kinase 2 (Homo sapiens) (UniProt P49137); settings: at 1 µM
[6] = biological target: MAP kinase-activated protein kinase 3 (Homo sapiens) (UniProt Q16644); settings: at 0.1 µM
[7] = biological target: MAP kinase-activated protein kinase 3 (Homo sapiens) (UniProt Q16644); settings: at 1 µM
[8] = biological target: Serine/threonine-protein kinase MARK1 (Homo sapiens) (UniProt Q9P0L2); settings: at 0.1 µM
Chain of Serine/threonine-protein kinase MARK1 (Homo sapiens) (Q9P0L2 whole entry, looked up): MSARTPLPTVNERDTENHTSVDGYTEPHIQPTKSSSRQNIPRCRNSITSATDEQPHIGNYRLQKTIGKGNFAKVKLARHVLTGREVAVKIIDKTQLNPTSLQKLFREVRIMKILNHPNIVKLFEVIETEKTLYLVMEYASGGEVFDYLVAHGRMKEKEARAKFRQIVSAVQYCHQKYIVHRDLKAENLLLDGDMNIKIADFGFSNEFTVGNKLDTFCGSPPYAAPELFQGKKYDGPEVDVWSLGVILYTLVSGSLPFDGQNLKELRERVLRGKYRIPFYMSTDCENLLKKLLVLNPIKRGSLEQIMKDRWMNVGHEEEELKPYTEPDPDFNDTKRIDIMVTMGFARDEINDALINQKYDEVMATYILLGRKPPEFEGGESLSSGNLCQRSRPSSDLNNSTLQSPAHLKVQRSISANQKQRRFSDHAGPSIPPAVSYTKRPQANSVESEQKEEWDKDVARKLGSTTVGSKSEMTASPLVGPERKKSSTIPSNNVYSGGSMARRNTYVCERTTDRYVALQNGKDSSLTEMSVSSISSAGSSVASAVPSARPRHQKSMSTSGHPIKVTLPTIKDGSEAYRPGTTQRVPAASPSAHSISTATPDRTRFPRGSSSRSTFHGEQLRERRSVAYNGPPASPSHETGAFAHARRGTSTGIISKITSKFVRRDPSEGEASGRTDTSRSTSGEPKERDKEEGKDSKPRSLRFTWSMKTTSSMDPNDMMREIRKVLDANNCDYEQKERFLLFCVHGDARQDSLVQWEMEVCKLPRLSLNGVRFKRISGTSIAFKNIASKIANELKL

[9] = biological target: Serine/threonine-protein kinase MARK1 (Homo sapiens) (UniProt Q9P0L2); settings: at 1 µM
[10] = biological target: MAP/microtubule affinity-regulating kinase 3 (Homo sapiens) (UniProt P27448); settings: at 0.1 µM
Chain of MAP/microtubule affinity-regulating kinase 3 (Homo sapiens) (P27448 whole entry, looked up): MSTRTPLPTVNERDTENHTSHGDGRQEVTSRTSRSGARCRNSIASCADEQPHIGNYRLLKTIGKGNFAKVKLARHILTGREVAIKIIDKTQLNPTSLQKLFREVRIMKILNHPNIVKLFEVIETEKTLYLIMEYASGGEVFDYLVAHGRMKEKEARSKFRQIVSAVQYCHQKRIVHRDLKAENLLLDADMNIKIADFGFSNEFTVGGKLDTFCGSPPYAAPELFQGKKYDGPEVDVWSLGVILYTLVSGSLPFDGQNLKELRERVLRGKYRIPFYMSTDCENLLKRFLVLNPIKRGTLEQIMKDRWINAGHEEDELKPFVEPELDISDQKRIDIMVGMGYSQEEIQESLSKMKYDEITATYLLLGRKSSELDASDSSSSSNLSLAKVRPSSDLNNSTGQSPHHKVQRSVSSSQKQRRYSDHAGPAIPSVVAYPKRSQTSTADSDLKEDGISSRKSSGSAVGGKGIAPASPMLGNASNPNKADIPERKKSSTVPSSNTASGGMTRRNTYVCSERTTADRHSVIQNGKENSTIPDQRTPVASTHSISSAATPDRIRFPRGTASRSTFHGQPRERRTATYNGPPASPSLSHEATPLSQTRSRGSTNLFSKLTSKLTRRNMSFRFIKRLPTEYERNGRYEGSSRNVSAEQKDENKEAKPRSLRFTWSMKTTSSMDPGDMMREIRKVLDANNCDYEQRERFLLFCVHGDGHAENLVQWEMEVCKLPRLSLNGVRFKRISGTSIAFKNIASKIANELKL

[11] = biological target: MAP/microtubule affinity-regulating kinase 3 (Homo sapiens) (UniProt P27448); settings: at 1 µM
[12] = biological target: T2, MAP/microtubule affinity-regulating kinase 4 (Homo sapiens) (UniProt Q96L34); settings: at 0.1 µM
T2 sequence (whole entry): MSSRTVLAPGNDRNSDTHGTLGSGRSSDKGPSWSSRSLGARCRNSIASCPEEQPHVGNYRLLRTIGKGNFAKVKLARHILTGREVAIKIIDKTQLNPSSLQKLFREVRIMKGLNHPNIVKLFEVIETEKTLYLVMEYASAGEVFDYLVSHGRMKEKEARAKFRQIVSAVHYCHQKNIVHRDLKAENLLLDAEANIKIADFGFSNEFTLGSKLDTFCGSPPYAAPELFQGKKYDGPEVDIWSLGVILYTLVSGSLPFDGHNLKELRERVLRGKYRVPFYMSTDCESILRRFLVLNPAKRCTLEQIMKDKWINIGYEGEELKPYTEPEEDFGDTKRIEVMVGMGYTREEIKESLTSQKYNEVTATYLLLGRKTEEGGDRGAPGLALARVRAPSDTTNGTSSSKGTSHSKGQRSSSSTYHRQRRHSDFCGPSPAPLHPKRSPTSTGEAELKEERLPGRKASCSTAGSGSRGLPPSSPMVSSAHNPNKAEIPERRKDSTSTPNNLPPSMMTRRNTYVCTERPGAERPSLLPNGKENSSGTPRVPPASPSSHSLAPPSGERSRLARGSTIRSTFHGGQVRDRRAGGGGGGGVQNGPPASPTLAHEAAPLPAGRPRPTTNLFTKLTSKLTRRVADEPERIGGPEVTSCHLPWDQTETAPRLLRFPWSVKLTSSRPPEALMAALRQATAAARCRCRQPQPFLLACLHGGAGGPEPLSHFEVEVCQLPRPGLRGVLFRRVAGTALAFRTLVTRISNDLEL

[13] = biological target: T2, MAP/microtubule affinity-regulating kinase 4 (Homo sapiens); settings: at 1 µM
[14] = biological target: Maternal embryonic leucine zipper kinase (Homo sapiens) (UniProt Q14680); settings: at 0.1 µM
Chain of Maternal embryonic leucine zipper kinase (Homo sapiens) (Q14680 whole entry, looked up): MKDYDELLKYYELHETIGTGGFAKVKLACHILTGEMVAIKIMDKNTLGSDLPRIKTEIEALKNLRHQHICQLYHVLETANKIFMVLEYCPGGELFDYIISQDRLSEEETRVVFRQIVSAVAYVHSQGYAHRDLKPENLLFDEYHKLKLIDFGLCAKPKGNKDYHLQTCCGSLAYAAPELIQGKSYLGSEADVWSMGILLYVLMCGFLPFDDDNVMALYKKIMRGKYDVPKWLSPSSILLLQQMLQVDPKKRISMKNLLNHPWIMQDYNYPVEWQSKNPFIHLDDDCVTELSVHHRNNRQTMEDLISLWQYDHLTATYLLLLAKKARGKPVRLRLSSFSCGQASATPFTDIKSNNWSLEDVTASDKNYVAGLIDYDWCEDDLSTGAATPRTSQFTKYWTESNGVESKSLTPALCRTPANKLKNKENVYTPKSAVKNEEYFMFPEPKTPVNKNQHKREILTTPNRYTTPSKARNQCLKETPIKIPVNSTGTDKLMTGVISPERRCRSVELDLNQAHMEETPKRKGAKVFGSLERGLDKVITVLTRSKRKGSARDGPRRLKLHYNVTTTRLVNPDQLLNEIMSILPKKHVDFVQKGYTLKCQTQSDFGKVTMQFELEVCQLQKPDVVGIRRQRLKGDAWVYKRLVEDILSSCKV

[15] = biological target: Maternal embryonic leucine zipper kinase (Homo sapiens) (UniProt Q14680); settings: at 1 µM
[16] = biological target: MAP kinase-interacting serine/threonine-protein kinase 1 (Homo sapiens) (UniProt Q9BUB5); settings: at 0.1 µM
Chain of MAP kinase-interacting serine/threonine-protein kinase 1 (Homo sapiens) (Q9BUB5 whole entry, looked up): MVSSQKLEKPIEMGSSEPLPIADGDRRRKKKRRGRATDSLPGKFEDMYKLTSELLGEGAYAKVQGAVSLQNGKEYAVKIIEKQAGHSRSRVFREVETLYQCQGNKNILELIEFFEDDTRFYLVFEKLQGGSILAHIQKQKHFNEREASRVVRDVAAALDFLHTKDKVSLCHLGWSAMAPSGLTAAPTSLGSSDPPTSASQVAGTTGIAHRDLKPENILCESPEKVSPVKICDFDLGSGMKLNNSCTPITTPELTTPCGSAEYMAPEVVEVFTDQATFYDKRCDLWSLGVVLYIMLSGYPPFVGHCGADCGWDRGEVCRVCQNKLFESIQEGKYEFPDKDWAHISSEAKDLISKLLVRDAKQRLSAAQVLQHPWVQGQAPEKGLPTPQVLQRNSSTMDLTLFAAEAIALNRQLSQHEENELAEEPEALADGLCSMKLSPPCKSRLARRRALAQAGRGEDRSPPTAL

[17] = biological target: MAP kinase-interacting serine/threonine-protein kinase 1 (Homo sapiens) (UniProt Q9BUB5); settings: at 1 µM
[18] = biological target: MAP kinase-interacting serine/threonine-protein kinase 2 (Homo sapiens) (UniProt Q9HBH9); settings: at 0.1 µM
Chain of MAP kinase-interacting serine/threonine-protein kinase 2 (Homo sapiens) (Q9HBH9 whole entry, looked up): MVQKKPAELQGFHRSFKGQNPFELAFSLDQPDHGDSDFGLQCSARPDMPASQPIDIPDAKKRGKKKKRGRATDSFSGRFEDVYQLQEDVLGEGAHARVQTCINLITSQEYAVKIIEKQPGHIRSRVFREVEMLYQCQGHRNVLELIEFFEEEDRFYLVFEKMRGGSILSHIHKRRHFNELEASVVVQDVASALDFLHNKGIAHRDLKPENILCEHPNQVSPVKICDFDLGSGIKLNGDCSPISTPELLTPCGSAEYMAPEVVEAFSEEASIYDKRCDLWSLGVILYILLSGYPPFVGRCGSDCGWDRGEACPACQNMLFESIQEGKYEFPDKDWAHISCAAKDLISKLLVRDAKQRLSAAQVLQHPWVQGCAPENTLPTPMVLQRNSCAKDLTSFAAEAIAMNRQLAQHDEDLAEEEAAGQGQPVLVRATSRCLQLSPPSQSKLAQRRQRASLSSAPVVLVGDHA

[19] = biological target: MAP kinase-interacting serine/threonine-protein kinase 2 (Homo sapiens) (UniProt Q9HBH9); settings: at 1 µM
[20] = biological target: Serine/threonine-protein kinase MARK2 (Homo sapiens) (UniProt Q7KZI7); settings: at 0.1 µM;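 note: mean percent inhibition of PAR-1Balpha kinase activity, reported from the GSK PKIS screen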

Chain of Death-associated protein kinase 1 (Homo sapiens) (P53355 whole entry, looked up): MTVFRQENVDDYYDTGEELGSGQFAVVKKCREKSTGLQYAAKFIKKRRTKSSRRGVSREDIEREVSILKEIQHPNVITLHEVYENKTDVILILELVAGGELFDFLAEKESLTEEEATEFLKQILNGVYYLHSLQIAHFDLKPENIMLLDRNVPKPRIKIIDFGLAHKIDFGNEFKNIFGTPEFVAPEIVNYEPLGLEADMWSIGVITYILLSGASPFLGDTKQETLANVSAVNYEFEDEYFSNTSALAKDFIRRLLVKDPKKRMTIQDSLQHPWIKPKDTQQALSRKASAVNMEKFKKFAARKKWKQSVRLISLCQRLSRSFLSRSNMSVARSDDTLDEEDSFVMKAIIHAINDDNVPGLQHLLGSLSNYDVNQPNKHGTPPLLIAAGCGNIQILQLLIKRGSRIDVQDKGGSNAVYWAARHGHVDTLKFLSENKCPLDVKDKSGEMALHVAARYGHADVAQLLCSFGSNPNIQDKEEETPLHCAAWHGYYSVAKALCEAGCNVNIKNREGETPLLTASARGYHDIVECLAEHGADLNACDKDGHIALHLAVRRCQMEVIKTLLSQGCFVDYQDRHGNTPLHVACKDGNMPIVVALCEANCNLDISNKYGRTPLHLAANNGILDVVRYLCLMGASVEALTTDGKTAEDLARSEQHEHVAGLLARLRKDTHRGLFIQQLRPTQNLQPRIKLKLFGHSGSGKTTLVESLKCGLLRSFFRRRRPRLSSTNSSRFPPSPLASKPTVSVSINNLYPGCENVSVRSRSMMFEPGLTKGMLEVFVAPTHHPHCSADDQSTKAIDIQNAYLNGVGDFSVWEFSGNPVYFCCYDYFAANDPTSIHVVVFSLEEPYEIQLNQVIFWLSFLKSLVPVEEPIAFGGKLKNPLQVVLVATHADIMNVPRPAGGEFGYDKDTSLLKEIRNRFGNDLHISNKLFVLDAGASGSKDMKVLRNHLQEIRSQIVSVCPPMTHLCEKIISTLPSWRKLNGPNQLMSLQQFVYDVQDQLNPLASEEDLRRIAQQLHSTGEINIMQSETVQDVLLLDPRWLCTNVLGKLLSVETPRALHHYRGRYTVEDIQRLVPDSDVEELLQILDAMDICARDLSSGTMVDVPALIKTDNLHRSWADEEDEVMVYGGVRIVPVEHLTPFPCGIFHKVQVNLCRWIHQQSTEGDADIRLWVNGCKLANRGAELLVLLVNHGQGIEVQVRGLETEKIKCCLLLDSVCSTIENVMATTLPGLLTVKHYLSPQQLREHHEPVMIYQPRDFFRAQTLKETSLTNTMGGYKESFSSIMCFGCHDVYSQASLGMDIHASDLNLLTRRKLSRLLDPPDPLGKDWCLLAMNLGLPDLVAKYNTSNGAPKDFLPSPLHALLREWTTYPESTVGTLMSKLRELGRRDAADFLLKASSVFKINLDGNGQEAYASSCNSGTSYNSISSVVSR

Row | SMILES | inhibition [1] [%] | inhibition [2] [%] | inhibition [3] [%] | inhibition [4] [%] | inhibition [5] [%] | inhibition [6] [%] | inhibition [7] [%] | inhibition [8] [%] | inhibition [9] [%] | inhibition [10] [%] | inhibition [11] [%] | inhibition [12] [%] | inhibition [13] [%] | inhibition [14] [%] | inhibition [15] [%] | inhibition [16] [%] | inhibition [17] [%] | inhibition [18] [%] | inhibition [19] [%] | inhibition [20] [%]
1 | NC(=O)c1ccc(Oc2nccc(-c3c(-c4ccc(F)cc4)ncn3C3CCNCC3)n2)cc1 | -3.98 | 0.57 | 1.94 | 0.01 | 1.79 | 17.6 | 30.8 | 2.78 | 4.16 | 3.42 | 6.64 | 1.51 | 2.24 | 7.28 | 11.6 | 3.92 | 4.27 | 3.56 | 4.79 | 2.73
2 | Fc1ccc(-c2ncn(C3CCNCC3)c2-c2ccnc(Oc3ccc(F)c(F)c3)n2)cc1 | 2.08 | -3.27 | -1.37 | 1.11 | 0.66 | 18.5 | 31.3 | 2.93 | 4.99 | 3.47 | 12.2 | 3.57 | 4.5 | 7.73 | 7.03 | 2.05 | 3.06 | 1.28 | 1.04 | -0.25
3 | Cc1ccc(NC(=O)c2ccoc2)cc1-c1ccc(C(=O)NCC2CC2)cc1 | 4.7 | -0.46 | -0.45 | 0.09 | -0.32 | 20 | 30.9 | 0.5 | 1.39 | 1.61 | 1.79 | 0.31 | 0.19 | 3.06 | -0.33 | 3.06 | 4.75 | -0.05 | 2.22 | -0.93
4 | Nc1nccc(-c2c(-c3ccc(F)cc3)ncn2C2CCC(O)CC2)n1 (stereo not given) | -0.38 | -1.66 | 5.59 | -1.26 | -1.57 | 30 | 36.4 | -0.13 | 0.51 | -1.63 | 0.22 | 0.43 | 1.28 | -3.21 | 1.19 | 0.34 | 0.48 | 0.18 | 0.46 | 1.84
5 | COc1cc2ncn(-c3cc(OCc4ccccc4C(F)(F)F)c(C(C)=O)s3)c2cc1OC | 1.98 | -1.1 | 1.3 | 1.03 | 0.77 | 3.07 | 2.6 | 4.34 | 2.61 | 0.67 | 3.71 | 3 | 2.91 | 3.94 | 1.83 | 3.58 | 5.46 | 1.92 | 4.93 | -0.07
6 | COc1cc(N2CCN(C(C)C)CC2)ccc1Nc1nc(Nc2ccc(F)cc2C(=O)NC[C@@H](O)CO)c2cc[nH]c2n1 | 46.8 | 2.24 | -4.14 | 1.77 | 2.39 | 4.35 | 4.3 | 3.88 | 7.69 | 1.03 | 19.6 | 1.95 | 2.9 | 3.61 | 19.9 | 3.33 | 8.52 | 1.03 | 5.28 | 1.97
7 | CS(=O)(=O)CCNCc1ccc(-c2ccc3ncnc(Nc4ccc(OCc5ccccc5)c(Br)c4)c3c2)o1 | 2.27 | -2.49 | -1.71 | 1.3 | 0.14 | 3.07 | 2.03 | 1.99 | 1.61 | 3.89 | -0.13 | 2.98 | 2.37 | 5.3 | 5.37 | 2.72 | 6.16 | 2.36 | 7.73 | 0.23
8 | Cc1nnc(-c2ccc(C)c(-c3ccc(C(=O)NCc4ccc(Cl)cc4)cc3)c2)o1 | 1.9 | -1.39 | -8.11 | 1.41 | 0.78 | 5.02 | 15.7 | 2.82 | 4.92 | 0.14 | -1.1 | 2.02 | 1.96 | 4.87 | 5.52 | 2.03 | 6.45 | 0.86 | 1.57 | 1.6
9 | Fc1ccc(-c2ncn(CCCN3CCOCC3)c2-c2ccncc2)cc1 | 2.3 | -1.56 | 5.36 | -0.27 | -0.32 | 3.13 | 14.5 | 0.51 | 0.81 | 2.21 | 22 | 0.52 | 0.72 | -0.32 | -0.03 | -0.96 | 0.15 | -1.39 | -0.24 | -1.95
10 | CN1CCN(CCCNc2nc3ccc(Oc4ccc(NC(=O)Nc5cc(C(F)(F)F)ccc5F)cc4)cc3[nH]2)CC1 | -0.71 | -6.99 | -0.8 | -0.45 | -0.49 | 3.34 | 18.3 | 0.78 | 0.66 | 5.08 | 0.11 | 1.5 | 2.34 | 0.4 | -0.26 | 2.77 | 15.5 | 0.67 | 9.51 | -0.44
11 | COc1cc(C)c(N(C)C(=O)CN(C)C)cc1Nc1nc(Nc2cccc(F)c2C(N)=O)c2cc[nH]c2n1 | 1.79 | -2.4 | -3.85 | -0.22 | 0.04 | 1.56 | 0.17 | 0.72 | 1.97 | 3.34 | 4.11 | 1.12 | 1.75 | -1.34 | 5.45 | -0.51 | 1.72 | -1.19 | -0.74 | 0.4
12 | CNC(=O)c1cncc(/C=C/c2c(C)cccc2C)c1 | 0.45 | -0.24 | -2.53 | 0.41 | -0.68 | 0.6 | 0.25 | 0.88 | 0.89 | 0.44 | 2 | -0.27 | 1.46 | -1.92 | 0.37 | -0.2 | 8.06 | 0.57 | 5.36 | 0.03
13 | C[C@@H](Oc1cc(-n2cnc3ccc(OCC4CCN(C)CC4)cc32)sc1C(N)=O)c1ccccc1Cl | 9.2 | 0.87 | 4.91 | 2.09 | 4.06 | 2.95 | 3.34 | 3.83 | 24.3 | 4.91 | 31.2 | 6.41 | 23.9 | 7.59 | 37.9 | 2.4 | 5.78 | 1.96 | 5.86 | 3.52
14 | COc1cc2ncn(-c3cc(OCc4cccs4)c(C(N)=O)s3)c2cc1OC | -2.56 | -9.99 | -0.46 | 0.78 | 1.78 | 1.75 | 2.97 | 2.63 | 15.8 | 3.86 | 20.3 | 2.12 | 9.4 | 2.35 | 4.91 | 3.56 | 14.7 | 3.17 | 13 | 1.68
